Data reported in PubChem BioAssay (Tox21).
Values joined by “and” are separate entries in the source; they are usually repeats but may differ in a detail not shown here. Equal values may be shown once. Inconclusive results are not listed. Where a call stands in place of a potency, no number is given. Active and inactive are the calls of the source. Unless noted, calls come from the whole dose curve; as a rule, active = well fitted curve in the direction sought with a large enough effect in the repeat runs; inconclusive = weak or mixed curves; inactive = no such curve, though single readings can be large; an effect the other way counts as inactive or inconclusive.

Legend:
[1] = qHTS assay to identify small molecule agonists of the androgen receptor (AR) signaling pathway in the presence of an antagonist - cell viability counter screen (AID 1259379);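 note: MDA-kb2 human breast cancer cells carrying an MMTV luciferase reporter; series mostly up to about 92 µM; nearly all actives have a fitted effect of over 25% in size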
Summary of the method: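 Cytotoxicity is assessed by CellTiter-Fluor in MDA-kb2 cells carrying an MMTV-driven luciferase reporter. Cells receive 3.0uM nilutamide plus compounds at 15 concentrations and incubate 16 hr at 37C without CO2 before fluorescence reading.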

[2] = qHTS assay to identify small molecule agonists of the estrogen receptor beta (ER-beta) signaling pathway - cell viability counter screen (AID 1259380); note: nearly all actives have a fitted effect of over 30% in size; note: potency is the fitted concentration of half-maximal effect
Summary of the method: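 Cytotoxicity is measured in parallel with the reporter screen: after 16 hr compound exposure at 37C and a 2 hr LiveBLAzer step, CellTiter-Glo is added to the same ER-beta-UAS-bla HEK293T wells and luminescence read after 30 min.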

[3] = molecular target: Androgen receptor (Homo sapiens) (UniProt P10275); experiment: qHTS assay to identify small molecule agonists of the androgen receptor (AR) signaling pathway in the presence of an antagonist (AID 1259381; calls by dose curve; note: nearly all actives have a fitted effect of over 15% in size; note: potency is the fitted concentration of half-maximal effect)
Androgen receptor (Homo sapiens), sequence (P10275 whole entry, looked up): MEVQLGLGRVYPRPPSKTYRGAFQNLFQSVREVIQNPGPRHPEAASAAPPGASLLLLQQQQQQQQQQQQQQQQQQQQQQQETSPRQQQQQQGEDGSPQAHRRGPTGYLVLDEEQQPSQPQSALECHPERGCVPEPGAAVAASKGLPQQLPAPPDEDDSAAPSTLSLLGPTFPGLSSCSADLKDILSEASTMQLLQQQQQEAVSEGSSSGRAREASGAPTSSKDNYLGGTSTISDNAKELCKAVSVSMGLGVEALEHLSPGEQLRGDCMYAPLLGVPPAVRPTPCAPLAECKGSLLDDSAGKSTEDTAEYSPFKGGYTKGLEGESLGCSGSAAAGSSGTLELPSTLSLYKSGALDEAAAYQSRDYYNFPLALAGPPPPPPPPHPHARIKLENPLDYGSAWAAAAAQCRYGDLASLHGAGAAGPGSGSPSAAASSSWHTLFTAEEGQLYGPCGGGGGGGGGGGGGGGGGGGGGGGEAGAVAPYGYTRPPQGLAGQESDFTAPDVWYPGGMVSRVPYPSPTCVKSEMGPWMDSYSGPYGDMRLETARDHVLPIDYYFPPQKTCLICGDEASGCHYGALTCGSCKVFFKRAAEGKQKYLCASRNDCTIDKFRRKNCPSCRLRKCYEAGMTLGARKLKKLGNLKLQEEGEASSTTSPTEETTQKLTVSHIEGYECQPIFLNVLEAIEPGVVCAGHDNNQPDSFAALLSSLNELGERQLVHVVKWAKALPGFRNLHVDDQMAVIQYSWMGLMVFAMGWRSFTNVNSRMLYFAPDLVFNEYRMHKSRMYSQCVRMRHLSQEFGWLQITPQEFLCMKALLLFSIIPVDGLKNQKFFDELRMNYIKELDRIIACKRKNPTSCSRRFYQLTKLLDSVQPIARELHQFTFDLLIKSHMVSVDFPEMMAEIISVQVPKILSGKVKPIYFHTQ
Summary of the method: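 Agonist-mode confirmation screen: human MDA-kb2 cells stably expressing luciferase under an MMTV promoter bearing AR and GR response elements, co-treated with 3.0uM nilutamide (final). Luminescence measured after 16hr compound incubation.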

[4] = molecular target: Estrogen receptor (Homo sapiens) (UniProt P03372); experiment: qHTS assay to identify small molecule agonists of the estrogen receptor alpha (ER-alpha) signaling pathway in the presence of an antagonist (AID 1259383; calls by dose curve; note: top concentration of the series differs between compounds; nearly all actives have a fitted effect of over 15% in size)
Estrogen receptor (Homo sapiens), sequence (P03372 whole entry, looked up): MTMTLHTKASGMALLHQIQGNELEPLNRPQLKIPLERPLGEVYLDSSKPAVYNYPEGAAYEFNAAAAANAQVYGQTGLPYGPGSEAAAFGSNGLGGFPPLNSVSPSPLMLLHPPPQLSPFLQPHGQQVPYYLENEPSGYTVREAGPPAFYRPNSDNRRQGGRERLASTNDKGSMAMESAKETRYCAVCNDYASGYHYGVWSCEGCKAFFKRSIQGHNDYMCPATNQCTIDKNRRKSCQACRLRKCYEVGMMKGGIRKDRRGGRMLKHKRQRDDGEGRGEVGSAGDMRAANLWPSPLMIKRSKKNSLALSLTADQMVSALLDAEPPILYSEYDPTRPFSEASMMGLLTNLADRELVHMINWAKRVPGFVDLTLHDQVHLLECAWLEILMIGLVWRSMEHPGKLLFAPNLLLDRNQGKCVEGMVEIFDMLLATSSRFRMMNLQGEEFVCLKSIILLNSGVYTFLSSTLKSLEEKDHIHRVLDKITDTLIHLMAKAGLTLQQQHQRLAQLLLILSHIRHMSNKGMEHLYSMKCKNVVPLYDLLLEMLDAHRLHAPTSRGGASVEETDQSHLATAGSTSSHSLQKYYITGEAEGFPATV
Summary of the method: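 Agonist-mode confirmation in the presence of the ER antagonist ICI-182,780 at 10.0nM final. Breast-derived VM7Luc4E2 reporter cells were exposed to compounds for 22hr, and ERE-driven luciferase was quantified by luminescence.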

[5] = qHTS assay to identify small molecule agonists or antagonists of the thyroid stimulating hormone receptor (TSHR) signaling pathway - wild type cell line counter screen (AID 1259384; calls by dose curve)
Summary of the method: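 Wild-type Hek293 cells, 800/well, 18 h at 37C, then compound with Ro20-1724 for 30 min RT. cAMP by HTRF (cAMP-d2/anti-cAMP cryptate), 1 h RT, fluorescence read. 15 concentrations, triplicates.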

[6] = molecular target: Thyrotropin receptor (Homo sapiens) (UniProt P16473); experiment: qHTS assay to identify small molecule antagonists of the thyroid stimulating hormone receptor (TSHR) signaling pathway (AID 1259385; calls by dose curve; note: nearly all actives have a fitted effect of over 20% in size)
Thyrotropin receptor (Homo sapiens), sequence (P16473 whole entry, looked up): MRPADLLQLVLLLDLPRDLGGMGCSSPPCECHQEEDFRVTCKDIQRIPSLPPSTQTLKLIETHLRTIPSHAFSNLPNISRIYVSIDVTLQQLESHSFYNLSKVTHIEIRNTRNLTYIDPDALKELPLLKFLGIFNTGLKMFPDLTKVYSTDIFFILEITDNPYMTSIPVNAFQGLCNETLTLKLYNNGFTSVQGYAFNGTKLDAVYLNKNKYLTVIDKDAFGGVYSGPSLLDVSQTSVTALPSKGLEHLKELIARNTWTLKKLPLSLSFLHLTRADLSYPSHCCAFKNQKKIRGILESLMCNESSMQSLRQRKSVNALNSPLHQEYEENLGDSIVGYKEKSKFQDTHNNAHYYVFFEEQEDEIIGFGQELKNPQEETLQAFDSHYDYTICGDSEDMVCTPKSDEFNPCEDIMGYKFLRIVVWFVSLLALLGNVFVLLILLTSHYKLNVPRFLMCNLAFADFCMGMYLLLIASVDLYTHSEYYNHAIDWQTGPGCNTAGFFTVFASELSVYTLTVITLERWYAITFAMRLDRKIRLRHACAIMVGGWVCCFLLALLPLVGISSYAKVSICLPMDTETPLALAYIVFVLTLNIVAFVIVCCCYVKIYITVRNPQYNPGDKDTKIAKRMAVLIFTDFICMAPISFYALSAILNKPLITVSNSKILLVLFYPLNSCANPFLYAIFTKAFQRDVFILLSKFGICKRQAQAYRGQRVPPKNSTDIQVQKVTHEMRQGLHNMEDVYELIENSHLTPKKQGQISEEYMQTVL
Summary of the method: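 TSHR-HEK293 cells (800/well) plated 18 h, then compounds with Ro20-1724 and TSH at 1.5 ng/mL final, 30 min at room temperature. cAMP quantified by HTRF (cAMP-d2/anti-cAMP-cryptate, 1 h); 15 concentrations in triplicate.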

[7] = qHTS assay to identify small molecule agonists of the estrogen receptor alpha (ER-alpha) signaling pathway in the presence of an antagonist - cell viability counter screen (AID 1259386);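 note: series mostly up to about 92 µM; cells exposed to compounds for 22 h at 37 °C before the viability read; nearly all actives have a fitted effect of over 30% in size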
Summary of the method: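 Cytotoxicity was measured in parallel with the ERE-luciferase agonist screen, in the same wells. The cells were VM7Luc4E2, which endogenously express ER-alpha, and treatment was with compounds plus 10.0nM ICI-182,780 for 22hr.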

[8] = molecular target: Progesterone receptor (Homo sapiens) (UniProt P06401); experiment: qHTS assay to identify small molecule antagonists of the progesterone receptor (PR) signaling pathway (AID 1346795; active = well fitted inhibition curve with a large enough effect in the signal ratio in the repeat runs, not every such curve was filed as active; the % refers to the signal ratio; note: potency is the fitted concentration of half-maximal effect)
Progesterone receptor (Homo sapiens), sequence (P06401 whole entry, looked up): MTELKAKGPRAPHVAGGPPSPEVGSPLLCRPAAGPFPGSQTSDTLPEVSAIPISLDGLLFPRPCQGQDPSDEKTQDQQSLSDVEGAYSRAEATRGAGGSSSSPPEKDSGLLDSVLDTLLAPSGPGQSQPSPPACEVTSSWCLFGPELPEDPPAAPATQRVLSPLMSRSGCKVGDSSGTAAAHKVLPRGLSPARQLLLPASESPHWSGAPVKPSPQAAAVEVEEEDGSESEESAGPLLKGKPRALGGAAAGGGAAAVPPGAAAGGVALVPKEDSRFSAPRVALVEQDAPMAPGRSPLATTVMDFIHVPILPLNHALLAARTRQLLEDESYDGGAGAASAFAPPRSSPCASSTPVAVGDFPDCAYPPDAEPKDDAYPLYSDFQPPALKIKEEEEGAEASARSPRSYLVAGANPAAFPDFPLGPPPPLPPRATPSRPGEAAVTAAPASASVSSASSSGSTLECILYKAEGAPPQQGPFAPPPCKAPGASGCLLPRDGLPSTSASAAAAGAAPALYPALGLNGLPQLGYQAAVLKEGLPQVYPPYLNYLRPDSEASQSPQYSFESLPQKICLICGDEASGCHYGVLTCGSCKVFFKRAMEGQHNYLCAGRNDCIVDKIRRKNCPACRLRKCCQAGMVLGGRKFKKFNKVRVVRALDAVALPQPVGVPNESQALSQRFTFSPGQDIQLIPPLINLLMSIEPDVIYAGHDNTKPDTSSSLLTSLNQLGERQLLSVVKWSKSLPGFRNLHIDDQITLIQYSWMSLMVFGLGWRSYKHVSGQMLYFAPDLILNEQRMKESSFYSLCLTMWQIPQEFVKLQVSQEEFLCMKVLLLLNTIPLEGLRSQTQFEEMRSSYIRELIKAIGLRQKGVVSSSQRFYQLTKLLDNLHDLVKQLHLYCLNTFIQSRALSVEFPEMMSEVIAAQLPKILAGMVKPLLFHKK
Summary of the method: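 Inhibition of R5020-induced (1 nM final) beta-lactamase reporter signal in PR-UAS-bla HEK293T cells was scored by FRET fluorescence after overnight (16 hr) compound treatment.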

[9] = qHTS assay to identify small molecule antagonists of the progesterone receptor (PR) signaling pathway - cell viability counter screen (AID 1346798); note: nearly all actives have a fitted effect of over 50% in size; note: potency is the fitted concentration of half-maximal effect
Summary of the method: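 ATP content as viability readout: CellTiter-Glo luminescence, 30 min room temperature, in PR-UAS-bla HEK293T cells after 16 hr compound/R5020 treatment at 37C and 5% CO2.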

[10] = qHTS assay to identify small molecule agonists of the progesterone receptor (PR) signaling pathway - cell viability counter screen (AID 1346799; calls by dose curve; note: nearly all actives have a fitted effect of over 45% in size; note: potency is the fitted concentration of half-maximal effect)
Summary of the method: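 Cytotoxicity in PR-bla HEK293T cells: 16 h compound, 37C; CellTiter-Glo added post-FRET read; luminescence after 30 min RT.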

[11] = qHTS assay to identify small molecule antagonists of the TGF-beta/Smad signaling pathway - cell viability counter screen (AID 1346824); note: nearly all actives have a fitted effect of over 50% in size
Summary of the method: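 SBE-bla HEK 293T cells, incubated overnight, then compound plus 0.25 ng/mL TGF-beta1 (stock added) for 5 hr at 37 C. Viability was read in the same wells by CellTiter-Glo luminescence after 30 min at room temperature.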

[12] = qHTS assay to identify small molecule agonists of the TGF-beta/Smad signaling pathway - cell viability counter screen (AID 1346829); note: top concentration of the series differs between compounds; nearly all actives have a fitted effect of over 45% in size
Summary of the method: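 CellTiter-Glo luminescence readout; SBE-bla HEK 293T cells, overnight plating, compound 5 hr at 37 C/5% CO2, then bla substrate 2 hr RT, then CellTiter-Glo 30 min RT.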

[13] = qHTS assay to identify small molecule agonists of the TGF-beta/Smad signaling pathway (AID 1346859; active = well fitted activation curve with a large enough effect in the signal ratio in the repeat runs, not every such curve was filed as active; the % refers to the signal ratio; note: series mostly up to about 77 µM)
Summary of the method: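 Stable Smad binding element-beta-lactamase HEK 293T cells; 5 hr compound exposure at 37 C under 5% CO2; 2 hr room-temperature substrate step; fluorescence excited at 405 nm, collected at 460 nm and 530 nm.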

[14] = molecular target: Thyrotropin-releasing hormone receptor (Homo sapiens) (UniProt P34981); experiment: qHTS assay to identify small molecule antagonists of the thyrotropin-releasing hormone receptor (TRHR) signaling pathway (AID 1346877; active = well fitted inhibition curve with a large enough effect in the repeat runs, not every such curve was filed as active; note: series mostly up to about 51 µM)
Thyrotropin-releasing hormone receptor (Homo sapiens), sequence (P34981 whole entry, looked up): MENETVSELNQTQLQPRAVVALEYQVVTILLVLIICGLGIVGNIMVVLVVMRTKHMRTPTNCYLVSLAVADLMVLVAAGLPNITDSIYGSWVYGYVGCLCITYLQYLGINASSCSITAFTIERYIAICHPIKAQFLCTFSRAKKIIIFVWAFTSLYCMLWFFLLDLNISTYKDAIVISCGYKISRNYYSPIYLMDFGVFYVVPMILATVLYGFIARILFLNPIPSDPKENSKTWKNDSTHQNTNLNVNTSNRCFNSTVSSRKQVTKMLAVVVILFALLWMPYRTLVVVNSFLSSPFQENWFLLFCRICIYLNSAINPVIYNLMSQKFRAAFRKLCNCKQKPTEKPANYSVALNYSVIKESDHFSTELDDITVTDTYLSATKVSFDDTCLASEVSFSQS
Summary of the method: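 Antagonism is measured as suppression of the calcium response to 1 nM TRH in TRHR-HEK293 cells that have been dye-loaded for 2 h at 37 °C after overnight plating. Each compound is tested at 15 concentrations in triplicate.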

[15] = molecular target: Thyrotropin-releasing hormone receptor (Homo sapiens) (UniProt P34981); experiment: qHTS assay to identify small molecule agonists of the thyrotropin-releasing hormone receptor (TRHR) signaling pathway (AID 1346891; calls by dose curve;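 note: HEK293 cells expressing TRHR with calcium dye readout; series mostly up to about 58 µM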)
Summary of the method: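 In 1536-format, 1500 TRHR-Hek293 cells per well grew 18 h, took up calcium dye for 2 h at 37 °C, received compound, and were read kinetically; 15-point titrations, triplicates.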

[16] = Human pregnane X receptor (PXR) small molecule agonists, qHTS cell viability counter screen (AID 1346977); note: nearly all actives have a fitted effect of over 50% in size; note: potency is the fitted concentration of half-maximal effect
Summary of the method: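 Readout is CellTiter-Fluor fluorescence from PXR-Luc HepG2 cells. Plated cells rested 5hr, then were treated with compounds for 24hr at 37C and 5% CO2, with reagent present during the last hour.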

[17] = Caspase-3/7 induction in HepG2 cells by small molecules, qHTS assay (AID 1346978); note: nearly all actives have a fitted effect of over 15% in size; note: potency is the fitted concentration of half-maximal effect
Summary of the method: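 Wild-type HepG2 cells, 2,000/well, settled 5 hr at 37 C and 5% CO2, then compound-treated for 17 hr; caspase-3/7 activity read by luminescent Caspase-Glo 3/7 after 30 min at room temperature.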

[18] = qHTS assay to identify small molecule antagonists of the estrogen receptor beta (ER-beta) signaling pathway - cell viability counter screen (AID 1259382);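 note: HEK293T cells carrying ER-beta-UAS-bla reporter stimulated with estradiol; series mostly up to about 92 µM; nearly all actives have a fitted effect of over 55% in size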
Summary of the method: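 Cytotoxicity counter screen multiplexed with the beta-lactamase antagonist assay: GripTite HEK293T ER-beta-bla cells were treated 16 hr with test chemicals in the presence of 1nM 17-beta-estradiol, and viability was measured by CellTiter-Glo.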

[19] = molecular target: Progesterone receptor (Homo sapiens) (UniProt P06401); experiment: qHTS assay to identify small molecule agonists of the progesterone receptor (PR) signaling pathway (AID 1346784; calls by dose curve; note: nearly all actives have a fitted effect of over 30% in size; note: potency is the fitted concentration of half-maximal effect)
Summary of the method: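 Using charcoal-stripped serum (2%) to limit endogenous steroids, PR-UAS-bla HEK 293T cells received compounds for 16 hr at 37C after 6 hr plating; beta-lactamase FRET fluorescence was recorded following 2 hr substrate loading at room temperature.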

| Structure (SMILES) | Potency [1] | Potency [2] | Potency [3] | Potency [4] | outcome [5] | Potency [6] | Potency [7] | Potency [8] | Potency [9] | Potency [10] | Potency [11] | Potency [12] | outcome [13] | Potency [14] | Potency [15] | Potency [16] | Potency [17] | Potency [18] | Potency [19] |
| --- | --- | --- | --- | --- | --- | --- | --- | --- | --- | --- | --- | --- | --- | --- | --- | --- | --- | --- | --- |
| O=[N+]([O-])c1cc(Cl)ccc1Cl | inactive | inactive | inactive | inactive | inactive | inactive | inactive | inactive | inactive | inactive | inactive | inactive | inactive | inactive | inactive | inactive | inactive | – | – |
| CCCCOP(=O)(CCCC)OCCCC | inactive | inactive | inactive | – | – | – | inactive | inactive | inactive | inactive | inactive | inactive | inactive | – | – | inactive | inactive | inactive | inactive |
| C[C@@H](Oc1ccc(Cl)cc1Cl)C(=O)O | inactive | inactive | – | inactive | inactive | inactive | inactive | – | – | inactive | – | inactive | – | inactive | inactive | inactive | inactive | inactive | – |
| CCCCCCCCCBr | inactive | inactive | – | inactive | inactive | inactive | inactive | inactive | inactive | inactive | inactive | inactive | inactive | inactive | inactive | inactive | inactive | inactive | – |
| N#CCCSCCC#N | inactive | inactive | inactive | inactive | inactive | inactive | inactive | inactive | inactive | – | – | inactive | inactive | inactive | inactive | inactive | inactive | – | – |
| N#C/C=C/c1ccccc1 | inactive | inactive | inactive | inactive | – | – | inactive | inactive | – | inactive | inactive | inactive | inactive | – | – | inactive | inactive | – | – |
| COP(N)(=S)OC | inactive | inactive | – | inactive | inactive | inactive | inactive | inactive | inactive | inactive | inactive | inactive | – | – | – | inactive | inactive | inactive | inactive |
| N#CC(Cl)Cl | inactive | inactive | 47.3 µM (active) | – | inactive | inactive | inactive | inactive | inactive | inactive | inactive | inactive | inactive | inactive | inactive | inactive | inactive | inactive | 5.3 µM (active) |
| C[C@@H]1O[C@@H](O[C@H]2C[C@@H](O)[C@]3(CO)[C@H]4[C@H](O)C[C@]5(C)[C@@H](C6=CC(=O)OC6)CC[C@]5(O)[C@@H]4CC[C@]3(O)C2)[C@H](O)[C@H](O)[C@H]1O | inactive | 81.9 nM (active) and 94.4 nM (active) | 366 nM (active) and 168 nM (active) | inactive | – | – | inactive | – | 81.9 nM (active) and 150 nM (active) | 116 nM (active) and 168 nM (active) | – | – | – | inactive | inactive | – | inactive | – | inactive |
| CCCCCCCCc1ccc(O)cc1 | inactive | 15.4 µM (active) | inactive | – | inactive | inactive | – | 20.4 µM (active) | – | – | – | inactive | – | – | – | 54.8 µM (active) | 43.5 µM (active) | – | – |
| O=c1oc2ccccc2c(O)c1Cc1c(O)c2ccccc2oc1=O | inactive | 5.31 µM (active) | inactive | – | – | – | inactive | – | – | – | inactive | inactive | inactive | – | – | – | inactive | – | inactive |
| O=C(Cl)c1ccc(Cl)cc1 | inactive | inactive | – | inactive | inactive | inactive | inactive | – | inactive | inactive | inactive | inactive | inactive | – | – | inactive | – | inactive | inactive |
| Cc1cccc(OP(=O)(Oc2cccc(C)c2)Oc2cccc(C)c2)c1 | inactive | inactive | inactive | – | inactive | inactive | inactive | 43.3 µM (active) | inactive | inactive | inactive | inactive | inactive | inactive | inactive | inactive | inactive | inactive | – |
